Measured values reported in PubChem BioAssay (NCATS).
Results filed as inconclusive are left out. Where a call stands in place of a potency, no number is given. Activity calls are given as the source filed them. Calls follow the shape of the dose curve; as a rule, active = well fitted inhibition curve with a large enough effect; inconclusive = small, poorly fitted or top-dose-only effect; inactive = no such curve, though single readings can be large or run the other way.

test system: Zika virus NS2B-NS3 protease (linked construct); assay: Primary screen NINDS Rhodamine qHTS for Zika virus inhibitors (AID 1347160); settings: purified NS2B-NS3 protease, Rhodamine110 substrate fluorescence; series mostly up to 57.1 µM; also: nearly all actives have a fitted effect of over 55% in size
Summary of the method: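 Percent inhibition, normalized to uninhibited and enzyme-free controls, is fitted to a 4-parameter Hill equation. Fluorescence change comes from a 15-min cleavage of 1.5 microM bis-peptide Rhodamine110 substrate by 25 nM linked NS2B-NS3 at room temperature.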

SMILES | Potency | activity change, negative = inhibition
CC(=O)Nc1cccc(Nc2ncnc(N3CCC(OCc4ccc(OC(F)(F)F)cc4)CC3)n2)c1C | inactive | 
COc1c2c(nc3occc13)C(CC=C(C)C)(OC)C(O)CC2 (centres undefined) | inactive | 
CC(C)(O)/C=C/C(=O)[C@](C)(O)[C@H]1[C@H](O)C[C@@]2(C)[C@@H]3CC=C4[C@@H](C[C@H](O[C@@H]5O[C@H](CO)[C@@H](O)[C@H](O)[C@H]5O)C(=O)C4(C)C)[C@]3(C)C(=O)C[C@]12C | inactive | 
CCC(C)(OC(C)=O)C(=O)O[C@H]1[C@H](OC(C)=O)[C@]2(CO)[C@H](O)[C@H](O)[C@]3(C)C(=CCC4[C@@]5(C)CC[C@H](O[C@@H]6O[C@H](C(=O)O)[C@@H](O)[C@H](O[C@@H]7OC[C@H](O)[C@H](O[C@@H]8OC[C@H](O)[C@H](O)[C@H]8O)[C@H]7O)[C@H]6O[C@@H]6O[C@H](CO)[C@@H](O)[C@H](O)[C@H]6O)C(C)(C)C5CC[C@]43C)[C@@H]2CC1(C)C (some centres undefined) |  | -4.88% [at 10.7 µM] (inactive)
CN1CCN(c2ccc(Nc3cc(-c4cccc(-n5ccc6cc(C7CC7)cc(F)c6c5=O)c4CO)cn(C)c3=O)nc2)CC1 | inactive | 
O=C(NCCN1CCN(c2cccc3c2OCCO3)CC1)c1ccc(F)cc1 | inactive | 
Cc1ccc(C(=O)Nc2ccc(CN3CCN(C)CC3)c(C(F)(F)F)c2)cc1C#Cc1cnc2[nH]ncc2c1 | inactive | 
C[C@@H]1O[C@@H](O[C@H]2[C@@H]3C=CO[C@@H](O[C@@H]4O[C@H](CO)[C@@H](O)[C@H](O)[C@H]4O)[C@@H]3[C@@]3(CO)O[C@@H]23)[C@H](O)[C@H](OC(=O)/C=C/c2ccccc2)[C@H]1O | inactive | 
CCC(=C(c1ccc(OCCN2CCCC2)cc1)c1ccc(OCCN2CCCC2)cc1)c1ccccc1 | inactive | 
